CCHF vOTU inh-1: blocks the CCHF virus ovarian tumor domain protease; CCHFV vOTU protease, Pep-AMC fluorescence; inhibition, % at 11.5 µM; 0.55% of 370,000 active; AID 651958; note: 0% = vehicle wells with enzyme and 100% = no enzyme wells
PriA SSB inh: K. pneumoniae PriA-SSBct interaction inhibition; AlphaScreen SSBct-PriA binding, biotinylated peptide; inhibition, % at 33 µM; 0.6% of 430,000 active; AID 1272365; in the data active = inhibition mostly above about 37%, no sharp cut-off; inactive = mostly below about 20%;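 note: plate controls were negative control peptide for no effect and reference peptide for full effect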
RecA splice inh: Mtb RecA intein splicing inhibition | P9WHJ3 | 0.75% of 290,000 active | inhibition, % (concentration not given with the values) | cell-free RecA intein splicing, fluorescence | AID 2221; in the data active = inhibition above about 30%;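 note: 0% = vehicle wells and 100% = reference inhibitor control wells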
Target sequence (P9WHJ3 whole entry, looked up, canonical isoform): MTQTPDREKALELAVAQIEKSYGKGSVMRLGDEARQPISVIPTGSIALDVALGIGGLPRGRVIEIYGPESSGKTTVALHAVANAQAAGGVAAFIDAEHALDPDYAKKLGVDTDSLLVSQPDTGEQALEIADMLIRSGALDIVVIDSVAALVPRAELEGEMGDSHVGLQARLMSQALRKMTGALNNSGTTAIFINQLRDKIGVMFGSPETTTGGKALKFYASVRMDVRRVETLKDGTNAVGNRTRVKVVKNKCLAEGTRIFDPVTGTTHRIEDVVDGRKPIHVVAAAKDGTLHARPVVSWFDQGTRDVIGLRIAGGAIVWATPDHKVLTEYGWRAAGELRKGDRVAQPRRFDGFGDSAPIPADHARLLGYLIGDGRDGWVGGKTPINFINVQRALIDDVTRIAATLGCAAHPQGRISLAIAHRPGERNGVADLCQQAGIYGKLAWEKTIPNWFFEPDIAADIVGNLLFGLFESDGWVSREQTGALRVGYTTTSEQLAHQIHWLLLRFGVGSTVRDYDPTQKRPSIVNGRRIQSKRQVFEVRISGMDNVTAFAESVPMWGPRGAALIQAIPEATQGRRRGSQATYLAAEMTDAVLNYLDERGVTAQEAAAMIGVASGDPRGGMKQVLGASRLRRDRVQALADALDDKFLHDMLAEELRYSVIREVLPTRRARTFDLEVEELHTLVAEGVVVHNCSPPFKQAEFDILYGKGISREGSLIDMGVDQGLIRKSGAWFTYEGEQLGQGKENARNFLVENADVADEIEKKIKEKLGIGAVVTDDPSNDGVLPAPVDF
SARS 3CLpro inh-1: SARS-CoV 3CLpro protease inhibition | P0C6X7 | recombinant SARS-CoV 3CLpro, quenched FRET peptide cleavage | inhibition, % at 6 µM | 0.14% of 290,000 active | AID 1706; in the data active = inhibition above about 12%
DUSP3 inh: blocks human VHR1 dual specificity phosphatase; AID 1654; P51452; recombinant VHR phosphatase, pNPP absorbance; inhibition, % at 13.3 µM; 0.52% of 290,000 active; in the data active = inhibition above about 50%
SARS 3CLpro inh-2: SARS 3CLpro inhibition, confirmation assay | QFRET protease activity assay | 36% of 380 active | AID 1879 | inhibition, % at 6 µM | shares compounds with SARS 3CLpro inh-1; in the data active = inhibition above about 13%
GFP chromophore: counter-screen: blocks GFP chromophore formation. 83% of 2,100 active. EC50, µM. shares compounds with RecA splice inh. cell-free GFP chromophore formation, fluorescence. AID 434968; call rule not given here
CCHF vOTU inh-2: confirmation of CCHF virus vOTU protease inhibitors | AID 686976 | shares compounds with CCHF vOTU inh-1 | inhibition, % at 11.5 µM | Recombinant CCHFV vOTU, Pep-AMC fluorescence | 17% of 1,900 active
An asterisk follows results filed as active; . = no result shown. In the library only some 1.7% were active in any assay of this set; here they are far more common. Cut-off read from the data, not from the text of the source, unless noted: active = inhibition above about 30%; inactive = the rest.

SMILES	CCHF vOTU inh-1	PriA SSB inh	RecA splice inh	SARS 3CLpro inh-1	DUSP3 inh	GFP chromophore	others
O=S(=O)(/C=C/c1ccccc1)N1CCN(c2ccc(-c3cccs3)nn2)CC1	.	-11	.	.	.	.
COC(C#N)c1ccsc1 (stereo not drawn)	.	5	.	.	.	.
Cc1ccc(-c2nc(COC(=O)c3nnn(-c4ccc(F)cc4C)c3C)c(C)o2)cc1	.	3	.	.	.	.
CC(=O)NCCn1ncc2c(=O)n(Cc3cccc(Cl)c3)cnc21	.	-5	.	.	.	.
O=C(Nc1nccs1)c1csc(Nc2cccc(Cl)c2)n1	.	-4	.	.	.	.
CCN(CC)c1ccc(/C=N/NC(=O)c2nnn(-c3nonc3N)c2C(C)C)c(O)c1	31*	.	-4	14*	2	.	SARS 3CLpro inh-2=3;CCHF vOTU inh-2=-20
C[C@](O)(CCc1ccccc1)CNC(=O)CSC1CCCC1	.	-9	.	.	.	.
CC(=O)N(C1=C(N)C(=O)c2ccccc2C1=O)c1ccccc1	73*	-3	87*	0	.	4.3*	CCHF vOTU inh-2=64*
CCOC(=O)c1sc(NC(=O)CSc2nc3c(cnn3-c3ccccc3)c(=O)[nH]2)c(C(=O)OCC)c1C	.	-5	.	.	.	.
Cc1ccc(C2=NN(C(=O)CCl)C(c3ccco3)C2)o1 (stereo not drawn)	12	-15	63*	47*	39	40*	SARS 3CLpro inh-2=61*
Cc1c(N=C2C=CC(=O)c3ccccc32)c(=O)n(-c2ccccc2)n1C	90*	-1	72*	-1	11	1.8*	CCHF vOTU inh-2=-6
Cc1noc(C)c1COC(=O)CCOc1ccccc1	-6	-14	1	-5	-8	.
Cc1ccc(CS(=O)(=O)c2ncc(Cl)c(C(=O)Nc3nnc(C(C)C)s3)n2)cc1	-1	3	86*	-4	-10	3.7*
Cc1cc(C(=O)c2ccccc2)c(NC(=O)CCl)s1	32*	4	58*	76*	-10	17*	SARS 3CLpro inh-2=81*;CCHF vOTU inh-2=-1
NC(=O)C1(N2CCCCC2)CCN(C(=O)c2ccccc2)CC1	-2	-16	0	-5	25	.
CC(=O)Nc1nc2ccccc2n1CCN(C)C	16	-7	1	1	19	.
NC(=S)NN=Cc1ccc(C23CC4CC(CC(C4)C2)C3)cc1	.	3	.	.	.	.
COc1cc2c(cc1OC)C(c1cc(Br)ccc1F)N(C(=O)CCl)CC2 (stereo not drawn)	-15	-3	86*	22*	7	4.5*	SARS 3CLpro inh-2=34*
O=C(Nc1nc(-c2ccccc2)cs1)NC1CCCCC1	-1	-7	1	4	6	.
O=C(NN=c1c(=O)c2ccccc2c1=O)c1ccccc1	23	-7	91*	-5	7	5.2*
COc1cc(NCCCC(C)N)c2ncccc2c1 (stereo not drawn)	65*	49*	88*	0	.	10*	CCHF vOTU inh-2=108*
CC1=NN(c2ccccc2)C(=O)/C1=C/c1cccc(C)c1	76*	6	92*	3	4	2.3*	CCHF vOTU inh-2=-18
O=C(Oc1ccccc1N1C(=O)CCC1=O)c1ccco1	6	-10	36*	-5	12	>38
O=C(CSc1ccc(-c2cccs2)nn1)NCCc1ccccc1	-1	-3	-4	-3	-4	.
O=C(NCc1ccc2c(c1)OCO2)c1nc(S(=O)(=O)Cc2ccccc2)ncc1Cl	-1	1	53*	-2	46	14*
SMILES	CCHF vOTU inh-1	PriA SSB inh	RecA splice inh	SARS 3CLpro inh-1	DUSP3 inh	GFP chromophore	others
CC(=O)N1N=C(c2cc(C)oc2C)C[C@H]1c1cc(Cl)ccc1Cl	.	-16	.	.	.	.
O=C(NCc1cc(F)ccc1F)c1cn[nH]n1	.	-11	.	.	.	.
COc1ccc(N2CCN(C(CNC(=O)C(=O)NCc3cccs3)c3ccco3)CC2)cc1 (stereo not drawn)	12	4	-2	4	14	.
NS(=O)(=O)c1ccc(Nc2ccc([N+](=O)[O-])c3nonc23)cc1	31*	6	14	15*	11	.	SARS 3CLpro inh-2=6;CCHF vOTU inh-2=17
O=C(Nc1nc(-c2ccc3c(c2)CCCC3)cs1)c1ccc(Cl)s1	.	-5	.	.	.	.
COC(=O)N=Nc1c(O)[nH]c2ccc(Br)cc12	12	-10	1	0	36	.
Cc1ccc2c(c1)c1c(n2CC(O)CN2CCCCCC2)CCCC1 (stereo not drawn)	35*	7	44*	20*	-10	>38	SARS 3CLpro inh-2=0;CCHF vOTU inh-2=-1
CCCCc1ccc(NC(=S)NCc2cccc(OC)c2)cc1	14	-46	10	7	24	.
CCCCOc1ccc(Nc2cc(Cl)ccc2C(=O)O)cn1	37*	2	5	8	20	.	SARS 3CLpro inh-2=7;CCHF vOTU inh-2=-4
CCCCn1c(NS(=O)(=O)c2ccc(C)cc2)c(S(=O)(=O)c2ccccc2)c2nc3ccccc3nc21	90*	23	83*	3	18	>38	CCHF vOTU inh-2=-60
COc1ccc(CNC(=O)c2c(C)oc3c2C(=O)c2ccccc2C3=O)cc1	54*	10	58*	0	-4	23*	CCHF vOTU inh-2=48*
CC1CCCCN1C(=O)c1ccc(C(=O)N2CCCCC2C)cc1 (stereo not drawn)	-2	-11	0	-2	14	.
N#Cc1nc(COc2ccc(F)cc2)oc1N1CCCCC1	7	17	1	3	9	.
Cc1ccc(S(=O)(=O)Nc2c(C)cc([N+](=O)[O-])cc2C)cc1	13	-7	.	.	.	.
COC1C(OC(=O)c2ccc(C)[nH]2)C(O)C(Oc2ccc3c(O)c(NC(=O)c4ccc(O)c(CC=C(C)C)c4)c(=O)oc3c2Cl)OC1(C)C (stereo not drawn)	38*	18	.	13*	28	.	SARS 3CLpro inh-2=11;CCHF vOTU inh-2=16
CC1=NN(c2ccc(C(=O)O)c(N)c2)C(=O)C1	83*	-2	69*	-2	-11	2.6*	CCHF vOTU inh-2=-13
CCc1ccc(S(=O)(=O)/N=C2\C=C(Nc3ccc(C(=O)O)cc3)C(=O)c3ccccc32)cc1	112*	.	91*	17*	-14	0.24*	SARS 3CLpro inh-2=11
CSC1CC2CCC(C1)N2C(=O)c1cccc(Cl)c1 (stereo not drawn)	.	6	.	.	.	.
CCn1c(COc2cccc3ccccc23)nnc1SCC(N)=O	3	-10	3	3	-2	>38
CCc1ccc(S(=O)(=O)Nc2ccc(O)c3ccccc23)cc1	62*	19	92*	-3	.	0.15*	CCHF vOTU inh-2=-16
COc1ccc2nc(C)cc(Sc3nc4ccccc4s3)c2c1	-8	11	38*	-1	15	24*
O=C(NN=Cc1ccccc1O)c1ccncc1	.	31	.	.	.	.
COc1ccc(C(=O)C(C)OC(=O)C(C)N2C(=O)c3ccccc3C2=O)cc1 (stereo not drawn)	.	-4	.	.	.	.
Cc1ccc(S(=O)(=O)/N=C2\C=C(Nc3cccc(C(=O)O)c3)C(=O)c3ccccc32)cc1	105*	.	95*	14*	15	0.51*	SARS 3CLpro inh-2=8;CCHF vOTU inh-2=99*
CSc1nc2sc3c(c2c2nnnn12)CC(C)(C)OC3	.	.	.	2	.	.
O=C(CSC1CCCC1)NCC1CCN(Cc2ccsc2)CC1	.	3	.	.	.	.

From PubChem
